Source: PubChem BioAssay
Activity calls are given as the source filed them. Unless noted, no rule for the calls is given here.

How the values were obtained:
[1] = system: Wnt5a (protein binding on small-molecule microarray); assay: small molecules binding Wnt5a protein – biophysical, small-molecule microarray, 635/667 nm fluorescence, primary screen (AID 1142); conditions: 635 nm fluorescence, higher = more signal;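 also: fluorescence read at 667 nm with signal to noise per printed feature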
[2] = ATP-based viability of Huh7 replicon cells – cell-based, CellTiter-Glo luminescence, basal, 48 h, cytotoxicity control for HCV replication inhibitor project, primary screen (AID 1143); conditions: higher = more signal, called active from +8 up or from −8 down;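 also: Huh7 hepatoma cells carrying a hepatitis C replication reporter with no stimulus; test concentration not given here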
[3] = Pseudomonas biofilm growth suppression – PAO1 strain, BacTiter-Glo luminescence, LB-PBS, primary screen (AID 1144); conditions: P. aeruginosa PAO1 biofilm, 12 h, higher = more signal
[4] = basal CRE-LacZ reporter activity in PC12 – cell-based, unstimulated, primary screen (AID 1145); conditions: no forskolin, luminescence, 4.5 h, higher = more signal, called active from +8 up or from −8 down
[5] = forskolin-driven CRE-LacZ activity in PC12 – cell-based, CRE-LacZ reporter, forskolin-stimulated, primary screen (AID 1146); conditions: luminescence, 4.5 h, higher = more signal, called active from +8 up or from −8 down;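 also: PC12 cells with 6xCRE LacZ reporter stimulated by forskolin 10 µM; beta-galactosidase reporter signal reflecting CREB driven transcription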
[6] = target: Streptavidin (Streptomyces avidinii) (UniProt P22629); assay: compounds binding control protein streptavidin – biophysical, small-molecule microarray, 635/667 nm fluorescence, artefact control for SMM compound annotation, primary screen (AID 1147); conditions: higher = more signal;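 also: signal reflects streptavidin binding to arrayed compounds as a control protein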
Chain of Streptavidin (Streptomyces avidinii) (P22629 whole entry, looked up): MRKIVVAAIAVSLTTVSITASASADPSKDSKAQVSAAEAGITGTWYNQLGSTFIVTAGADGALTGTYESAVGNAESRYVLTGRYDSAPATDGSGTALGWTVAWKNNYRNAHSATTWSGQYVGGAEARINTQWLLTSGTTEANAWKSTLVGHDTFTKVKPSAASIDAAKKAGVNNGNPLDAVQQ

[7] = probe aInhba binding on compound microarray – biochemical, small-molecule microarray, 635/667 nm fluorescence, primary screen (AID 1148); conditions: higher = more signal;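 also: score merges 667nm spot fluorescence with signal-to-noise for antibody binding to printed compounds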
[8] = target: Torsin-1A (Homo sapiens) (UniProt O14656); assay: TOR1A wild-type binding on microarray – cell lysate, small-molecule microarray, lysate, 635/667 nm, primary screen (AID 1149); conditions: COS7 hTOR1A-WT lysate, 635 nm fluorescence, higher = more signal
Chain of Torsin-1A (Homo sapiens) (O14656 whole entry, looked up): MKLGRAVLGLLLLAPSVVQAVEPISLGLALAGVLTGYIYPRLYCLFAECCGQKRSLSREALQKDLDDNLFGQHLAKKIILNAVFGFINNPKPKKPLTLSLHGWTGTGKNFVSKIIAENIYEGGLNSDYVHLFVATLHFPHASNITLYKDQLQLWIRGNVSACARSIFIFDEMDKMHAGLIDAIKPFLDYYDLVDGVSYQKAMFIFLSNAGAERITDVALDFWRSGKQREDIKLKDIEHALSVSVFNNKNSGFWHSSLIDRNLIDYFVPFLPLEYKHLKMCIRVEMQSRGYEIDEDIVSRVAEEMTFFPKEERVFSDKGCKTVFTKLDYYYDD

[9] = target: Torsin-1A (Homo sapiens) (UniProt O14656); assay: torsin A mutant lysate binding on microarrays – cell lysate, small-molecule microarray, COS7 lysate, 635/667 nm fluorescence, primary screen (AID 1150); conditions: COS7 hTOR1A mutant lysate, 635 nm fluorescence, higher = more signal;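 also: score pools 667 nm emission and signal to noise measuring lysate protein binding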
[10] = system: Sonic hedgehog protein (Shh); assay: Sonic hedgehog microarray binding compounds – biochemical, small-molecule microarray, 635/667 nm fluorescence, primary screen (AID 1151); conditions: 635 nm fluorescence, higher = more signal;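 also: Shh protein binding to compounds spotted on small-molecule microarray slides; score combines spot fluorescence intensity with signal-to-noise across triplicate slides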
[11] = optical density shifts of acrAB sulA E. coli – strain DRC41, OD650, 48 h, E. coli filamentation inducer project, primary screen (AID 1152); conditions: higher = more signal, called active from +8 up or from −8 down;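 also: E. coli MC1000 strain DRC41 lacking acrAB efflux pump and sulA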
[12] = probe aLefty1 binding on compound microarray – biochemical, small-molecule microarray, 635/667 nm fluorescence, primary screen (AID 1153); conditions: higher = more signal;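 also: score merges spot fluorescence with signal-to-noise ratio from the scanned slide images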
[13] = plasmodial surface anion channel blockers, osmotic lysis – cell-based, P. falciparum Indochina, OD700, 1 h, primary screen (AID 1154); conditions: P. falciparum Indochina infected RBC osmotic lysis, higher = more signal, called active from +8 up or from −8 down
[14] = plasmodial surface anion channel blockers, osmotic lysis – cell-based, P. falciparum Indochina, OD700, 2 h, primary screen (AID 1155);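 also: lysis reports solute entry through the parasite surface anion channel PSAC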; conditions: P. falciparum Indochina infected erythrocytes, higher = more signal, called active from +8 up or from −8 down
[15] = changes in parasitized red cell lysis, either direction – P. falciparum Indochina, OD700, 3 h, PSAC antagonist project, primary screen (AID 1156); conditions: P. falciparum-infected erythrocytes, osmotic lysis, higher = more signal, called active from +8 up or from −8 down
[16] = plasmodial surface anion channel blockers, osmotic lysis – cell-based, P. falciparum Indochina, OD700, 18 h, primary screen (AID 1157); conditions: P. falciparum Indochina infected erythrocytes, osmotic lysis OD700, 18 h; higher = more signal, called active from +8 up or from −8 down
[17] = S6 kinase pathway phospho-S6 level changes – cell-based, A549, cytoblot, luminescence, serum-stimulated, primary screen (AID 1158); conditions: 5 h, higher = more signal;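 also: serum-stimulated A549 lung adenocarcinoma cells; signal is phosphorylated S6 detected by cytoblot immunostaining with HRP secondary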
[18] = target: NADPH oxidase 2 (Homo sapiens) (UniProt P04839); assay: compounds shifting NOX2 Amplex Red fluorescence – cell-based, HEK293-NOX2, PMA-stimulated, NOX inhibitor project, primary screen (AID 1159); conditions: 45 min, higher = more signal, called active from +8 up or from −8 down; also: test concentration not given here
Chain of NADPH oxidase 2 (Homo sapiens) (P04839 whole entry, looked up): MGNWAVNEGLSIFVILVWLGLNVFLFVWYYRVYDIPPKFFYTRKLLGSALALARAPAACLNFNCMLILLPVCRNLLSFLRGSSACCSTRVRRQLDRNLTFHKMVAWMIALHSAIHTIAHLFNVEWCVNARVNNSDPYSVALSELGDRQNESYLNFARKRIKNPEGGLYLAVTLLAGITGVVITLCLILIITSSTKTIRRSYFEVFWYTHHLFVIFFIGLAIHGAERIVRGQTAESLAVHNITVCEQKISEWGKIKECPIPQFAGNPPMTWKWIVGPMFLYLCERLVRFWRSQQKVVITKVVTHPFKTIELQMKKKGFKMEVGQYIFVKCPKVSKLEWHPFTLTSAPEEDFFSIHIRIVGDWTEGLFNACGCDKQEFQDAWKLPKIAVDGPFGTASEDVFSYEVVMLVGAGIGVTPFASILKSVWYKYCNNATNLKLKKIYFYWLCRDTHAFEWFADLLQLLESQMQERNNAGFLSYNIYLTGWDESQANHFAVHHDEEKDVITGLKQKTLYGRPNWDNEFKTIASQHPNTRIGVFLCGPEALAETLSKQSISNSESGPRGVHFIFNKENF

[19] = target: NADPH oxidase 4 (Homo sapiens) (UniProt Q9NPH5); assay: compounds shifting NOX4 Amplex Red fluorescence – cell-based, HEK293-NOX4, tetracycline-induced, NOX inhibitor project, primary screen (AID 1160); conditions: HEK293-NOX4, Amplex Red H2O2 fluorescence, 45 min; higher = more signal, called active from +8 up or from −8 down
Chain of NADPH oxidase 4 (Homo sapiens) (Q9NPH5 whole entry, looked up): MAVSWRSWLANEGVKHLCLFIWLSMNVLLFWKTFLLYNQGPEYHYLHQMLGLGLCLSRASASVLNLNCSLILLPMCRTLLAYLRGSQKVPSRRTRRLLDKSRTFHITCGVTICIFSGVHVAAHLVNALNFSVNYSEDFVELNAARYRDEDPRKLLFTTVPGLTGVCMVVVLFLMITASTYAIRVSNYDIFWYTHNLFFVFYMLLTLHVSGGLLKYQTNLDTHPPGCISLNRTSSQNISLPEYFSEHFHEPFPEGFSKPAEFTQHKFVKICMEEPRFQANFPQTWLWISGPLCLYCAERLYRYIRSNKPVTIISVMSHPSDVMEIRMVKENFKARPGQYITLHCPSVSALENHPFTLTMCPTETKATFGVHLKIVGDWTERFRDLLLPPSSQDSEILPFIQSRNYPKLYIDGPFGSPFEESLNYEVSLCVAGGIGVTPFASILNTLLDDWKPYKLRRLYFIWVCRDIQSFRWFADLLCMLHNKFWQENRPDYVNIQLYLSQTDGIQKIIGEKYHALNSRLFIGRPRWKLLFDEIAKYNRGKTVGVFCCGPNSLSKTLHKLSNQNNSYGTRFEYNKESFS

[20] = target: NADPH oxidase 5 (Homo sapiens) (UniProt Q96PH1); assay: compounds shifting NOX5 Amplex Red fluorescence – cell-based, HEK293-NOX5, NOX inhibitor project, primary screen (AID 1161); conditions: HEK293-NOX5, ionomycin, 45 min, higher = more signal
Chain of NADPH oxidase 5 (Homo sapiens) (Q96PH1 whole entry, looked up): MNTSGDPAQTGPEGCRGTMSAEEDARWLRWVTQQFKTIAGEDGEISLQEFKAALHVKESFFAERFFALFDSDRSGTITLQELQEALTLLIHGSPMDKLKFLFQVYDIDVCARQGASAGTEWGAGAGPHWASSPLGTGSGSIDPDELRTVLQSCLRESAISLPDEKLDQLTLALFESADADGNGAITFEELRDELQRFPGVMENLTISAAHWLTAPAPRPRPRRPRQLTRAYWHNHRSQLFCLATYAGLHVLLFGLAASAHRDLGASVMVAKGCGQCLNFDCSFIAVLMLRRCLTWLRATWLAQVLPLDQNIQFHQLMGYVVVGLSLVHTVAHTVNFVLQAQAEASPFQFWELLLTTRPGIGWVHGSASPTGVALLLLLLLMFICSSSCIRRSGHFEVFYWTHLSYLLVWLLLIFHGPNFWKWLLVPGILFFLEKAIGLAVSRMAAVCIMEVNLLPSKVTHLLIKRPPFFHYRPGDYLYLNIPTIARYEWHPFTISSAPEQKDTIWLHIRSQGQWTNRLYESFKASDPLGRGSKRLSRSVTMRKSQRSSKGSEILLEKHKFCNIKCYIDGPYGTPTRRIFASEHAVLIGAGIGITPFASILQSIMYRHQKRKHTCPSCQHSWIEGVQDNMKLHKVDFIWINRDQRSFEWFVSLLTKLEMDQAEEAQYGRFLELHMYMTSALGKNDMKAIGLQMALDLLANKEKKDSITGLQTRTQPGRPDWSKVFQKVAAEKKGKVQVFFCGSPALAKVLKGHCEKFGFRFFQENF

SMILES | composite z-score [1] | z-score [2] | z-score [3] | z-score [4] | z-score [5] | composite z-score [6] | composite z-score [7] | composite z-score [8] | composite z-score [9] | composite z-score [10] | z-score [11] | composite z-score [12] | z-score [13] | z-score [14] | z-score [15] | z-score [16] | z-score [17] | z-score [18] | z-score [19] | z-score [20]
COc1cc(OC)c(C(O)C2C=CC3C(=O)NC(=O)C3N2Nc2ccc(Cl)cc2Cl)cc1Br (stereo not given) | 0.153 | -2.57 (inactive) | -0.835 (inactive) | 0.433 (inactive) | -0.919 (inactive) | 1.64 | 0.0111 | -0.241 | 0.414 | -0.366 | -2.02 (inactive) | 0.689 | 4.81 (inactive) | 1.4 (inactive) | -0.372 (inactive) | 1.84 (inactive) | -0.924 | -0.603 (inactive) | -5.17 (inactive) | -1.12
CC(C)(C)OC(=O)CC[C@]1(C(=O)O)N=C(c2ccc(OCCCO)cc2)O[C@H]1c1ccccc1N=[N+]=[N-] | 0.629 | -0.686 (inactive) | 0.448 (inactive) | -0.38 (inactive) | -0.658 (inactive) | 1.32 | 0.825 | -0.09 | 0.414 | -0.815 | 0.234 (inactive) | 1.58 | 32.9 (active) | 28.4 (active) | 0.912 (inactive) | 6.45 (inactive) | -0.466 | 0.7 (inactive) | 1.14 (inactive) | 1.31
CCOC(=O)[C@H]1C/C=C/C[C@H](C(=O)OCC)C(=O)O[C@H]2[C@@H](OC)O[C@H](CO)[C@@H](OC(=O)Nc3cccc(F)c3)[C@@H]2OC1=O | 0.39 | -6.52 (inactive) | -0.509 (inactive) | 0.765 (inactive) | -0.848 (inactive) | 0.555 | 0.83 | -0.24 | 0.118 | 0.849 | 0.0021 (inactive) | 1.53 | 4.53 (inactive) | 1.81 (inactive) | -2.04 (inactive) | 1.61 (inactive) | -0.0707 | -2.12 (inactive) | -0.389 (inactive) | -1.22
COc1ccc(CCN2C(=O)[C@@]3(c4ccc([N+](=O)[O-])cc4)CC(=O)N(C4CCCCC4)[C@@H]3c3ccc(CO)cc32)cc1 | -0.0463 | 0.443 (inactive) | 0.0718 (inactive) | -0.0512 (inactive) | 0.86 (inactive) | -0.298 | 0.158 | 0.209 | 0.128 | 1.19 | -0.183 (inactive) | 0.131 | -0.715 (inactive) | -0.0259 (inactive) | -0.979 (inactive) | -0.138 (inactive) | -0.423 | -1.47 (inactive) | -0.763 (inactive) | -0.0167
[N-]=[N+]=Nc1ccccc1C[C@]1(C(N)=O)N=C(c2ccc(OCCCO)cc2)O[C@H]1c1ccccc1 | 0.498 | -2.27 (inactive) | -0.726 (inactive) | 1.31 (inactive) | -0.723 (inactive) | 0.665 | 0.0516 | 0.644 | -0.0736 | -1.98 | -0.444 (inactive) | 0.228 | 19.8 (active) | 3.47 (inactive) | 1.84 (inactive) | 0.936 (inactive) | 0.176 | 0.631 (inactive) | 0.247 (inactive) | -1.32
C=CCOC(=O)[C@H]1[C@@H]2C(=O)O[C@@H](c3ccccc3)[C@@H](c3ccccc3)N2[C@@H](c2ccc(OCCOC(=O)[C@H]3C[C@H]4C(=O)N[C@@H](CC(C)C)C(=O)N4[C@H]3c3ccc(O)cc3)cc2)[C@]12C(=O)Nc1ccc(I)cc12 | 0.931 | -0.289 (inactive) | -0.829 (inactive) | -0.122 (inactive) | 0.535 (inactive) | 0.335 | -0.0695 | 1.45 | 1.45 | 2.31 | -1.1 (inactive) | 0.0839 | -0.414 (inactive) | 0.739 (inactive) | -0.483 (inactive) | 0.47 (inactive) | -0.182 | 1.82 (inactive) | 0.43 (inactive) | 0.982
COC(=O)[C@@]1(Cc2ccc(OC)cc2)[C@H]2c3cc(C(=O)N4CCCC4)n(Cc4ccccc4)c3C[C@H]2CN1C(=O)c1ccccc1 | 2.34 | -2.68 (inactive) | 0.888 (inactive) | 0.194 (inactive) | -0.754 (inactive) | 2.04 | 1.76 | -0.0218 | 0.107 | -0.442 | -1.49 (inactive) | 2.19 | 2.81 (inactive) | 0.496 (inactive) | 0.748 (inactive) | 0.69 (inactive) | -0.378 | -0.0412 (inactive) | -0.857 (inactive) | -3.04
C=CCOC(=O)[C@@H]1[C@H]2C(=O)O[C@H](c3ccccc3)[C@H](c3ccccc3)N2[C@H](c2ccc(OCCOC(=O)[C@@H]3C[C@@H]4C(=O)N[C@@H](CCCCN(C)C)C(=O)N4[C@@H]3c3ccc(O)cc3)cc2)[C@@]12C(=O)Nc1ccc(I)cc12 | 0.312 | -0.768 (inactive) | -0.975 (inactive) | -0.675 (inactive) | 0.595 (inactive) | 0.321 | 0.0649 | 0.724 | 1.84 | 1.74 | -0.193 (inactive) | -0.012 | -1.43 (inactive) | 0.997 (inactive) | 3.77 (inactive) | 0.374 (inactive) | -0.381 | 1.36 (inactive) | 0.636 (inactive) | 0.167
CC(C)C(CO)N1C(=O)[C@@H]2[C@H]3C(=O)OCC=C[C@H]3OC23C=CCN(C(C)C)C(=O)[C@@H]13 (stereo not given in full) | -0.3 | -0.602 (inactive) | -0.1 (inactive) | -0.757 (inactive) | -0.681 (inactive) | -0.629 | -0.0963 | -0.543 | -0.374 | 0.841 | 1.4 (inactive) | -0.146 | -0.237 (inactive) | 0.139 (inactive) | 0.333 (inactive) | 0.649 (inactive) | -0.1 | 0.834 (inactive) | 0.457 (inactive) | 1.23
